According to PubChem BioAssay AID1851 (National Center for Advancing Translational Sciences (NCATS), 2009):
Several values for one entry are separate records, joined by “and”; a condition that tells them apart may be missing. Equal entries are not always repeated. Out of some 16,000 compounds screened, about 5,800 (36%) were called active. Inconclusive results (about 23%) are left out. The call rests on the fitted dose curve; in most records, active means well fitted curve in the direction sought with a large enough effect; inconclusive means small, poorly fitted or top-dose-only effect, or effect the other way; inactive means no such curve, though single readings can be large or run the other way. The list shows a part of the results. Some compounds were tested as several samples or in several runs, with calls that do not always agree.

target: Cytochrome P450 2C19 (Homo sapiens) (UniProt P33261); assay: Cytochrome panel assay with activity outcomes; settings: recombinant CYP, pro-luciferin dealkylation, luminescence, p450-cyp2c19; series mostly up to 57.1 µM
On the % scale 0 is the no-effect control and ±100 the full control effect.

Chain of Cytochrome P450 2C19 (Homo sapiens) (P33261 whole entry, looked up): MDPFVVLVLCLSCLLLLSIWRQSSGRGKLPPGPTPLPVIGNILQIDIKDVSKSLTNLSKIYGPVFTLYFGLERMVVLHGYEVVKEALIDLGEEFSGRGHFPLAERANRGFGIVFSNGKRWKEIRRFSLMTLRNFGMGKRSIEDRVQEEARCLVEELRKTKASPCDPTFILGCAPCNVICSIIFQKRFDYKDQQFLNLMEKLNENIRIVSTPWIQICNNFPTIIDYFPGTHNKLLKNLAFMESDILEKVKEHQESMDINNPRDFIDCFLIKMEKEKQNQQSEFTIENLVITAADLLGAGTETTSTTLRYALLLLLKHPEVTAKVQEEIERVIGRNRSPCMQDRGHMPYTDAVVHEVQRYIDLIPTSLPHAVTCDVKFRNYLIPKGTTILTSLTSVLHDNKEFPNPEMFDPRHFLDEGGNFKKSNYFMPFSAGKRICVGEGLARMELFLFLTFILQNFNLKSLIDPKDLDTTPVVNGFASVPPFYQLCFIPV

SMILES | AC50 | activity, negative = inhibition
O=C(O)/C=C(\CC(=O)O)C(=O)O |  | -16.7% [at 11.4 µM] (inactive)
Fc1ccc(CCNCc2ccc(Cl)c(Cl)c2)cc1 | 0.316 µM (active) | 
CN(C)CCC=C1c2ccccc2CCc2ccccc21 | inactive | 
C=CCN1C[C@H](C)N([C@H](c2ccc(C(=O)N(CC)CC)cc2)c2cccc(OC)c2)C[C@H]1C | inactive | 
CC(=O)Nc1ccccc1C(=O)OCc1ccc(C(=O)c2ccccc2)cc1 | 3.55 µM (active) | 
CN1CCc2cccc(Cl)c2CC1 | inactive | 
Cc1cc(C)c(-n2c(O)c(C=NCCN3CCOCC3)c(=O)[nH]c2=O)c(C)c1 | inactive | 
CNCCc1c[nH]c2ccc(O)cc12 | inactive | 
COC(=O)[C@H]1C(=O)c2ccccc2O[C@@](C(=O)OC)(c2ccccc2)[C@@H]1c1ccccc1 |  | -43% [at 11.4 µM] (inactive)
COC(=O)N1CCC2(CCCN(C)C2)CC1 | inactive | 
Clc1ccc(C2=CCC[C@H]3CC[C@@H]2N3)cn1 | inactive | 
CC(C)C[C@H]1C(=O)N2CCC[C@@H]2[C@]2(O)O[C@](NC(=O)[C@H]3C=C4c5cccc6[nH]c(Br)c(c56)C[C@H]4N(C)C3)(C(C)C)C(=O)N12 | inactive | 
CN1CCN(c2cc(N3CCCC3)c([N+](=O)[O-])cc2F)CC1 | 7.94 µM (active) | 
NC(N)=Nc1ccc2[nH]c3c(c2c1)C[C@]1(O)[C@@H]2Cc4ccc(O)c5c4[C@]1(CCN2CC1CC1)[C@H]3O5 | inactive | 
COc1ccc2c(c1)C13CCCC[C@@H]1C(C2)N(C)CC3 (stereo not given in full) |  | 21.6% [at 25.6 µM] (inactive)
CN(C)CCCNc1c2c(nc3ccc(Cl)cc13)CCCC2 |  | 23.5% [at 11.4 µM] (inactive)
NC(=O)CN1CCCC1=O | inactive | 
CC(C)CN1CCC2(CC1)CCN(C(=O)Oc1ccccc1)CC2 | inactive | 
Nc1nc(N)c(N=Nc2ccc([As](=O)(O)O)cc2)c(=O)[nH]1 |  | 19% [at 11.4 µM] (inactive)
CC[C@H](Oc1ccc(Cl)cc1)C(=O)OC1C[C@H]2CC[C@@H](C1)N2C (stereo not given in full) | 0.0158 µM (active) | 

SMILES | AC50 | activity, negative = inhibition
COCCNC(=S)NC1CC2CCCC(C1)N2Cc1cccs1 (stereo not given) | inactive | 
CN1[C@@H]2CC[C@H]1CC(O[C@@H](c1ccccc1)c1ccccc1N)C2 (stereo not given in full) | inactive | 
CC(C)(C)NC[C@H](O)c1ccccc1Cl | inactive | 
CN(C)Cc1c[nH]c2ccccc12 | inactive | 
O=C(Nc1ccc(C(F)(F)F)cc1)c1cccn(Cc2ccc3c(c2)OC(F)(F)O3)c1=O | 3.16 µM (active) | 
NC(=O)c1cc(N2CC2)c([N+](=O)[O-])cc1[N+](=O)[O-] | inactive | 
N#Cc1ccc(CN2CC[C@@]3(CCCNC3)C2)cc1 | inactive | 
Cn1c(=O)c2[nH]cnc2n(C)c1=O | inactive | 
CC(=Nc1c(C)n(C)n(-c2ccccc2)c1=O)c1c(O)n(Cc2ccccc2)c(=O)[nH]c1=O | inactive | 
C[C@H](N)Cc1c[nH]c2ccc(O)cc12 | inactive | 
CN1CCCC2(CCN(C(=O)c3ccncc3)CC2)C1 | inactive | 
C=CCN1C(=O)NC(=O)/C(=C/c2cccn2C)C1=O | inactive | 
NCC1(CC(=O)O)CCCCC1 | inactive | 
O=C(O)Cc1cccnc1C(=O)O | inactive | 
O=C(Oc1ccccc1)N1CCC2(CCN(Cc3ccccc3)CC2)CC1 | inactive | 
O=C(Nc1ccccc1)N1CC2(CCN(C(=O)Oc3ccccc3)CC2)C1 | inactive | 
COc1ccc(C(=O)c2c(C)n(CCN3CCOCC3)c3cc(I)ccc23)cc1 | inactive | 
c1ccc2c(c1)OC[C@@H](C1=NCCN1)O2 | inactive and 7.94 µM (active) | 
CC(C)=C[C@H]1[C@@H](C(=O)OCc2cc3c(cc2Cl)OCO3)C1(C)C | 1.58 µM (active) | 
CC(O)(CS(=O)(=O)c1cccc(C(F)(F)F)c1)C(=O)Nc1cccc(C(F)(F)F)c1 (stereo not given) | 2.51 µM (active) | 

SMILES | AC50 | activity, negative = inhibition
C[N+]1(C)CCO[C@@](O)(c2ccc(-c3ccc([C@]4(O)C[N+](C)(C)CCO4)cc3)cc2)C1 | inactive | 
NCCc1c[nH]c2ccc(O)cc12 | inactive | 
CCCN1CCC[C@@H]2Cc3[nH]ncc3C[C@H]21 | inactive | 
CNCCc1ccc(O)c(O)c1 | inactive | 
CCS(=O)(=O)Nc1cccc(C(=C2CCCCC2)c2cnc[nH]2)c1 | 0.00794 µM (active) | 
O=C(Cn1ncc2ccsc2c1=O)N1CCC2(CC1)OCCO2 | 22.4 µM (active) | 
C[C@H](Br)CN(C[C@H](C)Br)c1ccc2c(c1)Cc1ccccc1-2 | 2.51 µM (active) | 
O=S1(=O)N(CCN2CC=C(c3c[nH]c4cc(F)ccc34)CC2)c2cccc3c2N1CCC3 | 6.31 µM (active) | 
Oc1ccc2c3c1O[C@H]1c4c(c5ccccc5n4Cc4ccccc4)C[C@]4(O)[C@H](C2)N(CC2CC2)CC[C@@]314 | inactive | 
C/C(=N\OC(=O)NC(C)C)c1sc(-c2ccccc2)nc1C | 10 µM (active) | 
CC[C@]1(C2=NCCN2)Cc2ccccc2O1 | inactive | 
C[C@]12CCC3c4ccc(OCC(=O)O)cc4CCC3C1CCC2=O (stereo not given in full) |  | 29.2% [at 11.4 µM] (inactive)
O=C(c1cc(-c2ccccc2)nc2ccccc12)N1CCC2(CC1)OCCO2 | 10 µM (active) | 
Cc1ccc2c(c1)N(CCC(=O)N1CCC3(CC1)OCCO3)C(=O)C(C)O2 (stereo not given) | 0.708 µM (active) | 
CCCC(CCC)C(=O)O | inactive | 
[N-]=[N+]=CC(=O)CC[C@H](N)C(=O)O |  | 0.0153% [at 11.4 µM] (inactive)
NCCCC[C@H](N[C@@H](CCc1ccccc1)C(=O)O)C(=O)N1CCC[C@H]1C(=O)O | inactive | 
COc1cc2c3cc1Oc1c(O)c(OC)cc4c1[C@@H](Cc1ccc(cc1)Oc1cc(ccc1O)C[C@H]3N(C)CC2)N(C)CC4 |  | -11% [at 11.4 µM] (inactive)
Cc1o[nH]c(=O)c1C[C@@H](N)C(=O)O | inactive | 
C=C(C)[C@H]1Cc2c(ccc3c2O[C@H]2COc4cc(OC)c(OC)cc4[C@@H]2C3=O)O1 | 2.51 µM (active) | 
